ChEMBL document CHEMBL4513216, “Probing the Open Global Health Chemical Diversity Library for Multistage-Active Starting Points for Next-Generation Antimalarials” (ACS Infect Dis, 2020)
Among all 69,000 compounds or so, about 8,600 (12%) showed an effect of 50% or more. The list comes from a sample in which strong results are over-represented; it also holds similar structures and randomly drawn compounds.

These compounds were tested on Plasmodium berghei (assay: Screen against P. berghei liver stage (PbLuc), transformed with Luciferase, at 10uM). Details: tested at 10 uM.
Assay type: functional, HepG2

Compound	INHIBITION [%]
CC(C)(C)c1cc(=O)n2c(n1)SCC(C(=O)NCc1ccccn1)C2 (configuration not stated)	29.1
NC(CC1CCCC1)c1ccccc1 (configuration not stated)	62.2
COc1ccc(CNc2c(C)cnc3c2c(=O)n(C)c(=O)n3C)cc1	9.79
CN(CCc1ccccc1)C(=O)CN1C(=O)OC[C@@H]1c1ccccc1	36.9
Cn1cnc2c1CCN(Cc1csc(-c3ccc(F)cc3)n1)C2	-2.522
O=C(c1ccccc1)N1CCO[C@@H]2CN(c3cnccn3)C[C@@H]2C1	37.9
CN(Cc1ccc(O)cc1)C(=O)NCc1nnc2n1CCCCC2	-9.76
Cc1nc(CSCc2ccc(OCC(F)(F)F)nc2)no1	40.7
CN(CC(N)=O)CC1(c2ccc(Br)cc2)CC1	-28.4
c1ccc(CN2CCc3nnc(CN4CCCCC4)n3CC2)nc1	-2.84
Cc1nc(C)c(C(=O)NCC(c2ccccc2Cl)N2CCOCC2)s1 (configuration not stated)	62.3
CSCC[C@@H](CO)Nc1ccc(-c2nc(-c3ccccc3F)no2)cn1	76.8
Cc1ccc(C(C(=O)NCc2cc(C)[nH]n2)N(C)C)cc1 (configuration not stated)	31.4
Cc1cnc(C(=O)N2C[C@H](N3CCOCC3)[C@@H]3OCCC[C@@H]32)cn1	45.7
CC(C)C(=O)N1CCN(Cc2csc(-c3ccccn3)n2)CC1	47.4
CC(=O)c1cccc(OC(C)C(=O)Nc2cnn(CCN(C)C)c2)c1 (configuration not stated)	34.2
O=C(NCc1cccnc1-n1cncn1)c1ccc2c(c1)CCO2	-0.113
O=C([C@H]1CCCO1)N1CC[C@H](O)[C@@H]1Cc1cccnc1	39.4
CC(C)C(CNC(=O)CCn1cncn1)N1CCc2ccccc2C1 (configuration not stated)	60.5
CCN(CC)C(=O)C1CCC(=O)N(CCc2cccc(F)c2)C1 (configuration not stated)	12.3
O=C(CN1CCCC1Cn1cncn1)Nc1nncs1 (configuration not stated)	-8.66
COCCN(CCN(C)C)C(=O)NC1CC1	7.25
CN1CC(=O)N(c2cccc(F)c2)CC12CCN(Cc1cccnc1)C2 (configuration not stated)	1.58

Compound	INHIBITION [%]
CN(C)CCO[C@H]1CN(CC2CC2)[C@@H]2CCCO[C@H]12	25.8
CCc1nc(C)cn1C(=O)Nc1ccc(F)cc1	78.2
Cc1nc[nH]c1CN1C[C@H]2CC[C@@H](C1)N(C(=O)CCc1cccnc1)C2	8.38
COCc1cnc2n1CCN(C(=O)C1=CCCC1)C2C (configuration not stated)	-56.3
N#Cc1c(Cl)nsc1NCc1ccnc(OCC(F)(F)F)c1	81.7
CN1CCOC[C@H]1c1nc(-c2ccncc2)c[nH]1	52
CC(C)(C)NC(=O)CNc1ncc(Br)cn1	28.8
CCc1ncc2c(n1)CN(CC(=O)Nc1cccnc1)CC2	19.4
Cc1ccc(-n2cc(C(=O)NCC(C)Cn3cccn3)nn2)cc1 (configuration not stated)	27.6
Cc1cc(=O)n2ncnc2n1CC(O)c1ccccc1F (configuration not stated)	33
O=C1CCC[C@]2(CN(S(=O)(=O)N3CCCCC3)C[C@H]2c2cccnc2)N1	17.4
CC(C)NC(=O)c1nnn(-c2ccccc2)c1C1CC1	-65.5
CCSC(C)C(=O)N1CCC(c2nn(C)c(=O)n2-c2ccccc2)CC1 (configuration not stated)	63.7
CNc1cc(C2CN(C(=O)c3ccccc3)CCO2)nc(C)n1 (configuration not stated)	23.9
COc1cccc(C(=O)N2CCOCC2CN(C)C)c1OC (configuration not stated)	7.44
Cc1nc(C)n(CC2CCCN2CCOc2ccccc2F)n1 (configuration not stated)	-83.4
CNC(=O)CN(C)C(=O)c1cc2ccccc2cc1OC	45.2
COCCC1(C(=O)O)CCCN(C(=O)c2cc(C)oc2C)C1 (configuration not stated)	69.9
CNC(=O)[C@H]1CC[C@@H]2[C@@H](CCN2C(=O)N(C)C)O1	15.7
Cc1cc(C)n(C2CN(CCC(=O)NC3CCCCC3)C2)n1	25.6
CN(C)c1ncc(C(=O)N2C[C@H]3CC(Oc4ccccc4)C[C@H]3C2)cn1 (some centres not stated)	2.35
O=C(NCCN1CCOCC1)C(OC1CCCC1)c1ccccc1 (configuration not stated)	69.5
CCCN1CCCC2(CCN(Cc3noc(C4CCCC4)n3)C2)C1=O (configuration not stated)	-15.8

Compound	INHIBITION [%]
CN(C)CCN1CCCC12CCN(C(=O)c1ccco1)CC2	-20.8
CC[C@H]1N(Cc2ccco2)CCC[C@]12CCC(=O)N2C	1.34
Cc1n[nH]c(C)c1NC(=O)CN1CCCC1c1noc(C(C)C)n1 (configuration not stated)	14.1
O=C(c1cscn1)N1CCc2ncnc(-c3cccnc3)c2CC1	23.6
Cn1cc2ncn(CCC3CCN(Cc4ccccc4)C3)c(=O)c2n1 (configuration not stated)	42.1
CC(C)Cc1cc(NC(=O)c2ccccn2)n(C)n1	37.4
CN(CCC(F)(F)F)C(=O)C1CSCN1C(=O)C(C)(C)C (configuration not stated)	31.2
c1cnn(CC2CCCN2Cc2nc(C3CC3)no2)c1 (configuration not stated)	11.4
CCSc1nc2ccccc2c(=O)n1OCC(=O)OC	60.8
Cc1cc(C)c(S(=O)(=O)Nc2cccc3c2OCCO3)cc1C(=O)O	50
Cc1nc(-c2ccsc2)ccc1C(=O)NCCN1CCOCC1	48.1
CN(C)S(=O)(=O)N1CCC(c2ccnc(Nc3ccccn3)n2)C1 (configuration not stated)	29.5
O=C(Nc1ccc(F)cc1)N1CCN(Cc2noc(C3CC3)n2)CC1	-3.2
Cc1ccccc1CN(C)C(C(N)=O)c1ccccc1 (configuration not stated)	43.1
CCCN(Cc1ccc(S(=O)(=O)NC)cc1)Cc1ccccc1OC	38.6
CS(=O)(=O)N1CCN(c2cnnc(N3CCCC3)c2)CC1	-11.4
CC(C)c1nnsc1CNC(=O)C1CCN(C(C)C)CC1	5.94
CCOc1ccc2[nH]c(=O)c(CN3CCCC3c3ccccn3)cc2c1 (configuration not stated)	32.7
CC(C)(CO)Nc1cc(-c2cn[nH]c2)ncn1	56
COc1ccc(Cl)cc1S(=O)(=O)N(C)CC(=O)Nc1cccnc1	33.4
Cc1ccc(CC(=O)N2CCCC(c3nccs3)C2)cn1 (configuration not stated)	3.4
